# Source: PubChem
# Shown is part of a subset that was picked to be rich in hits.
# Cycloheximide cs – counter-screen for Shiga toxin inhibitors: cycloheximide protein synthesis inhibition; 300,000 tested, 12% active; AID 2314; cell reporter, cycloheximide protein synthesis inhibition counterscreen; max response, %; in the data active means max response mostly above about 13%, no sharp cut-off; inactive means mostly below about 14%; further: read at 38.3 µM for the half of the compounds with a filed dose; 0% is about no effect
# RE007 growth inh – less growth of the S. pombe RE007 Vpr strain; 360,000 tested, 0.21% active; AID 651644; Potency, µM (series often up to 92.2 µM), without a hit: at the highest dose activity change, negative = less growth, usual class: inhibitors; S. pombe RE007 Vpr strain, BacTiter-Glo ATP luminescence, 24 h; active means well fitted falling curve with a large enough effect; inconclusive means small, poorly fitted or top-dose-only effect; inactive means no such curve, though single readings can be large or run the other way; further: potency means the concentration at half of the fitted maximal effect; on the % scale 0 is the no-effect control and ±100 the full control effect; nearly all actives have a fitted effect of over 50% in size
#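 Fission yeast RE007 carrying one integrated HIV-1 vpr copy, seeded at OD 0.01 in PMG+AL medium with 23 nL pinned compound. Grown 24 h at 30 degrees; viability read by BacTiter-Glo luminescence after 5 min.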
# Giardia FBPA inh – Giardia lamblia aldolase inhibition. Potency, µM (top dose mostly 59.6 µM), inactives show at the highest dose activity, negative = inhibition, actives largely listed as inhibitors. 290,000 tested, 0.71% active. purified Giardia FBPA. A8B2U2; further: potency means the concentration at half of the fitted maximal effect; on the % scale 0 is the no-effect control and ±100 the full control effect; nearly all actives have a fitted effect of over 55% in size
#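 Giardia FBPA (40 nM reagent) was preincubated 10 min at RT with compound (up to 57.5 uM final), then substrate plus GAPDH/TPI/NAD/arsenate coupling system with diaphorase/resazurin was added; resorufin fluorescence (525/598 nm) was read after 20 min.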
# LmPK inh – inhibitors of Leishmania mexicana pyruvate kinase; purified LmPK, Kinase-Glo ATP luminescence, 1 h; Potency, µM (titrated, usually from 57.5 µM), for inactives: top-dose activity change, negative = inhibition, actives largely listed as inhibitors; 290,000 tested, 0.37% active; further: potency means the concentration at half of the fitted maximal effect; on the % scale 0 is the no-effect control and ±100 the full control effect
# Target sequence (Q27686 whole entry, looked up): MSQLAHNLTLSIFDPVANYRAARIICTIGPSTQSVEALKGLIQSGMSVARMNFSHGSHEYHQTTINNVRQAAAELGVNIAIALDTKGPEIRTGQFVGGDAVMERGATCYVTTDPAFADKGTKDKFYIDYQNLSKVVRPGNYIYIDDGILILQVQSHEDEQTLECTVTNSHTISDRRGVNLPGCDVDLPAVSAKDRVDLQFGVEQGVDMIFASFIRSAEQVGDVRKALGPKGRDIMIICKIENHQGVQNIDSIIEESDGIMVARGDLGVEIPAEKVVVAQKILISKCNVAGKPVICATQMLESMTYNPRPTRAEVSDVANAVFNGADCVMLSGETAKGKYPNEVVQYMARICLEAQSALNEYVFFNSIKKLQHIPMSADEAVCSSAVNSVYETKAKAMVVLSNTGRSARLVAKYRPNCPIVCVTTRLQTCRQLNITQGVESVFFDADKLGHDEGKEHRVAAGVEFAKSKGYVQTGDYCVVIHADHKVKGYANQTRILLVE
#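 qHTS format; LmPK 0.1 nM; substrates PEP 0.5 mM and ADP 0.1 mM. One-hour room-temperature incubation, then coupled luciferase luminescence; 0.5 nM enzyme wells mark activation.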
# TbPYK inhibitor – blocks Trypanosoma brucei pyruvate kinase; Q57TT1; TbPYK enzyme, Kinase-Glo Plus ATP luminescence, 45 min; Potency, µM (top dose mostly 76.8 µM), without a hit: top-dose activity, negative = inhibition, actives largely listed as inhibitors; 410,000 tested, 0.12% active; AID 624173; further: potency means the concentration at half of the fitted maximal effect; on the % scale 0 is the no-effect control and ±100 the full control effect; nearly all actives have a fitted effect of over 50% in size
#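 Activity of T. brucei pyruvate kinase was followed by Kinase-Glo Plus luminescence after the enzyme reacted 45 min at room temperature with 130 uM ADP (final) and substrate. Test compounds were added before ADP at multiple concentrations.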
# Shiga inhibitor – Shiga toxin inhibition; Vero cells, Shiga toxin protein synthesis inhibition reporter; inhibition, % at 38.7 µM; 290,000 tested, 9.2% active; AID 2315; in the data active means inhibition mostly above about 28%, no sharp cut-off; inactive means mostly below about 43%; further: 0% is about no effect
# The depositor's hits bear a star; u = inconclusive; x = not tested or not shown; [ ] = another dose, or the depositor's remark. Unless noted, the call rests on the fitted dose curve; in most records, active means well fitted curve in the direction sought with a large enough effect; inconclusive means small, poorly fitted or top-dose-only effect, or another doubt; inactive means no such curve, though single readings can be large; an effect the other way counts as inactive or inconclusive.
SMILES,Cycloheximide cs,RE007 growth inh,Giardia FBPA inh,LmPK inh,TbPYK inhibitor,Shiga inhibitor
CCOc1cc(C(=O)N/N=C/c2ccoc2)cc(OCC)c1OCC,-2.6,1.4%,x,-0.6%,-10.8%,-10.3
CC(C)Oc1cccc(-c2cc(C(=O)N3CCN(S(C)(=O)=O)CC3)c3ccccc3n2)c1,36.7*,-3.5%,-17.8%,-2.5%,-0.6%,57.5
Cc1cccc(OCC(=O)O/N=C(\N)c2ccccn2)c1C,28.1*,-5.5%,1.6%,-20.4%,4.3%,64.8*
COc1cc(/C=N/NC(N)=S)ccc1OCc1ccc(C)cc1,30.3*,1.7%,-0.2%,6.3%,1.3%,65.8*
CNC(=O)COC(=O)c1ccc([N+](=O)[O-])cc1Cl,-1.8,-3.0%,-0.4%,0.9%,1.9%,-2.7
Cc1cc(C(=O)Nc2ccc(C#N)cc2)on1,8.2,0.3%,8.4%,-3.4%,-0.7%,5.0
Cc1cc(-c2ccc(N=Nc3ccc4c(S(=O)(=O)O)cc(S(=O)(=O)O)c(N)c4c3O)c(C)c2)ccc1N=Nc1ccc2c(S(=O)(=O)O)cc(S(=O)(=O)O)c(N)c2c1O,x,x,22.3µM*,x,u,x
O=C(NN1CCCC1)NS(=O)(=O)c1ccc(Cl)cc1,x,x,x,x,-7.3%,x
C=CCN1c2ccccc2[C@]23C[C@@H](C(=O)OC)N(S(=O)(=O)CCCC)C2=NC(C(=O)OC)=C(C(=O)OC)[C@H]13,x,x,3.6%[12.9 µM],2.0%[11.5 µM],x,x
COC(=O)c1ccc(NC(=O)C(=O)NCCc2csc3nc(-c4ccccc4F)nn23)cc1,x,x,x,x,0.5%,x
BrC(=C\c1ccccc1)/C=N/N1CCN(Cc2ccccc2)CC1,21.9*,-3.1%,-1.6%,6.7%,-2.6%,12.7
Cc1cc(C(=O)Nc2ccc3c(c2)OCO3)cs1,38.7*,-20.7%,-25.2%,u,-8.6%,58.0*
CCc1ccc(NC(=O)Cn2c(=O)ccc3cc(S(=O)(=O)N4CCCC4)ccc32)cc1,x,x,x,x,0.6%,x
COc1ccc(-c2cc(C(F)(F)F)n3ncc(C(=O)O)c3n2)cc1OC,24.7*,-4.1%,6.3%,0.0%,5.2%,-17.4
COc1ccc(CCC(=O)Nc2ccc(Br)cn2)cc1,38.3*,-1.3%,-1.8%,8.8%,-25.4%,77.7
Cc1cc(C(=O)CSc2nc3ccccc3[nH]2)c(C)n1C,45.9*,-22.8%,u,0.0%,-21.7%,53.5*
COc1ccccc1Oc1ccc(N/C=C/C(=O)c2ccc(C)o2)cc1,24.8*,-2.5%,-2.2%,-15.4%,-5.6%,135.5*
Fc1ccc(NCc2nc3ccccc3n2CCOc2ccccc2Cl)cc1,x,x,x,x,-0.2%,x
Cc1ccc(CC(=O)NCc2ccc3c(c2)OCO3)cc1,21.8,-1.2%,2.7%,-1.1%,-2.0%,34.4
Cc1ccc(Cl)cc1NC(=O)Cn1c(=O)n(CCC(=O)NCc2ccc3c(c2)OCO3)c(=O)c2sccc21,x,x,x,x,-4.5%,x
CSc1nsc(/C=C/Nc2ccc(C(=O)O)cc2)c1C#N,6.9,-6.2%,u,13.9%,6.5%,37.8
Cc1cccc(N2C(=O)CCSC23C(=O)N(Cc2ccc(F)cc2)c2ccccc23)c1 (stereo not drawn),x,x,x,x,-10.3%[15.4 µM],x
COC(=O)c1ccc(/C=C(\C#N)c2ccccn2)cc1,38.7*,u,-1.2%,-18.6%,10.1%,132.6*
Nc1nnc(CC(=O)N/N=C/c2cccc([N+](=O)[O-])c2)s1,-4.6,-0.7%,-21.9%,3.3%,-3.1%,-12.7
CCc1ccc(NC(=O)c2cnccn2)cc1,38.2*,-10.6%,-6.3%,-2.6%,-9.8%,55.3*
SMILES,Cycloheximide cs,RE007 growth inh,Giardia FBPA inh,LmPK inh,TbPYK inhibitor,Shiga inhibitor
COC(=O)Cc1c(C)c2ccc(OCC(C)=O)c(C)c2oc1=O,42.7*,-17.0%,2.1%,-10.0%,-11.4%,91.6*
CCc1nn(CC(=O)NC2CC2)c(=O)c2cc3c(OC)cccc3n12,x,x,x,x,-23.9%,x
FC(F)(F)c1cnc(-c2cnc(-c3ccccn3)nc2)c(Cl)c1,23.8,-20.5%,-4.6%,-8.2%,-4.9%,51.8*
Cn1ncc(Cl)c1C(=O)Nc1ccncc1,-1.1,-0.2%,3.8%,4.6%,2.4%,-3.4
CC(=O)OCON[N+]([O-])=NC(C)C,12.1,x,-28.1%,x,x,-6.1
O=c1cc(-c2ccco2)oc2ccc(Cl)cc12,0.6,1.0%,5.8%,-1.8%,-0.2%,28.3
NC(CS)C(=O)O (stereo not drawn),x,x,x,x,-2.7%,x
Cc1csc(NC(=O)c2ccccc2O)n1,56.4*,u,-23.0%,-10.5%,-0.8%,89.2*
Cc1c(C(=O)NC2CCCCC2)sc2nc3ccc(N)cc3n12,x,x,-26.7%,x,x,x
Cc1ccc(S(=O)(=O)N2CCN(Cc3ccccc3Cl)CC2)cc1,x,x,x,x,-2.3%,x
COc1ccc(/C=N/NC(=O)c2ccc(O)cc2O)cc1CSc1ccccn1,40.3*,-7.6%,-4.0%,11.1%,-13.4%,63.7*
COC(=O)c1ccccc1NC(=O)CN(c1ccc(OC)cc1)S(C)(=O)=O,5.0,-11.7%,0.3%,-1.7%,-3.8%,4.0
COc1ccc(C2C=C3CNS(=O)(=O)C3CC2OC(=O)c2ccc(C(F)(F)F)cc2)cc1 (stereo not drawn),-10.5,x,-25.5%,x,x,-11.5
Cn1c(=O)c(-c2cccc(Cl)c2)nc2cncnc21,x,x,-1.6%,x,6.0%,x
O=C(Nc1nc(-c2ccc(F)cc2)cs1)C1CCCO1 (stereo not drawn),42.0*,-15.7%,4.1%,1.2%,3.0%,103.7*
O=C(CCOc1ccccc1)N(Cc1cccnc1)c1nc2ccc(F)cc2s1,x,x,x,x,-5.9%,x
CC1=NN(C(=O)COc2ccccc2)C(O)(c2ccccc2)C1 (stereo not drawn),-2.3,7.6%,8.4%,0.5%,-3.0%,-9.9
CCN(C(=O)c1cccs1)c1nc(-c2ccc(OC)cc2)cs1,42.9*,-17.6%,-9.0%,0.4%,-2.5%,101.2*
CN(c1ccccc1)c1ccc(/C=N/N2CCOCC2)cc1,84.2*,-0.8%,2.9%,-3.2%,-9.0%,60.6*
CC(C)C[C@@H](NC(=O)[C@@H](Cc1ccccc1)NC(=O)c1cnccn1)B(O)O,x,x,x,x,-3.2%,x
Oc1cccc(/C=N/N2CCN(c3ccccn3)CC2)c1,39.7*,-14.4%,1.1%,-5.4%,-7.7%,127.8*
CCOC(=O)c1sc(NC(=O)Cc2c(F)cccc2Cl)nc1C,29.6*,5.0%,2.7%,-0.8%,1.9%,75.0*
Brc1ccc(OCc2nc3ccccc3[nH]2)cc1,55.4*,-23.3%,-27.9%,-1.6%,0.0%,93.6*
CCn1cnc2cc(NCc3nc4ccccc4n3C)ccc21,26.0*,-18.8%,-22.6%,u,u,59.0*
CCc1cccc(NC(=O)Cn2c(=O)n(CC3CCC(C(=O)NCCc4ccccc4)CC3)c(=O)c3ccccc32)c1 (stereo not drawn),x,x,x,x,-2.0%,x
O=[N+]([O-])c1ccc2nc(-c3ccc(Cl)cc3)n(OCc3ccccc3)c2c1,35.4*,-12.9%,-5.5%,1.8%,7.0%,96.4*
